From the supplement of paper PMC12819154, “High-throughput peptide-centric local stability assay extends protein–ligand identification to membrane proteins, tissues and bacteria” (Nature Structural & Molecular Biology, 2025)

Compound: Nc1ncnc2c1ncn2[C@@H]1O[C@H](COP(=O)(O)OP(=O)(O)OP(=O)(O)O)[C@@H](O)[C@H]1O [adenosine 5'-triphosphate]
Experiment: log2 fold change of tryptic peptide abundance, ligand vs vehicle (limited proteolysis) (log2 ratio); higher = more trypsin-susceptible (destabilized)
Conditions: ligand concentration: 5 mM; sample: E. coli desalted lysate; replicate design: treated before aliquoting
Description: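 HT-PELSA: desalted E. coli K-12 BW25113 lysate (with 12 mM MgCl2) incubated with 5 mM ATP (pH 7) or water for 30 min at 25 C, then a 4 min trypsin pulse at 22 C. Peptides were quantified by DIA-MS (4 replicates). Value is the peptide log2 fold change (treated/control); negative = stabilized. Scale: negative = ligand-stabilized region.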
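Also: lysate desalted by size exclusion to strip endogenous ATP, peptide intensities built from DIA-NN precursor signals, and peptides missing any value discarded before comparison.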

Chain of UniProt P0A6H5 (P0A6H5 whole entry): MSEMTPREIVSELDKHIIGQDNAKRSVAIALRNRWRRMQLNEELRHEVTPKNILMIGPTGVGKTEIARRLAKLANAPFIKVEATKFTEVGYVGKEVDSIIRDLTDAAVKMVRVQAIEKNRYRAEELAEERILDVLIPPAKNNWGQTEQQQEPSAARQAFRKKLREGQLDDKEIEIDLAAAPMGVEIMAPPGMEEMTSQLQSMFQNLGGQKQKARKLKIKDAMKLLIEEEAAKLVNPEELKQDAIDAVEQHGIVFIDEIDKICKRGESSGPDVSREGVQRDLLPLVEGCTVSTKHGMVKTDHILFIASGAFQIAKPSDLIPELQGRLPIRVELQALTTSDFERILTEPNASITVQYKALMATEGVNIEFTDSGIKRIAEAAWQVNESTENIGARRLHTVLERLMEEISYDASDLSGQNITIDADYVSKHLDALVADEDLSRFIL
Chain of UniProt P21170 (P21170 whole entry): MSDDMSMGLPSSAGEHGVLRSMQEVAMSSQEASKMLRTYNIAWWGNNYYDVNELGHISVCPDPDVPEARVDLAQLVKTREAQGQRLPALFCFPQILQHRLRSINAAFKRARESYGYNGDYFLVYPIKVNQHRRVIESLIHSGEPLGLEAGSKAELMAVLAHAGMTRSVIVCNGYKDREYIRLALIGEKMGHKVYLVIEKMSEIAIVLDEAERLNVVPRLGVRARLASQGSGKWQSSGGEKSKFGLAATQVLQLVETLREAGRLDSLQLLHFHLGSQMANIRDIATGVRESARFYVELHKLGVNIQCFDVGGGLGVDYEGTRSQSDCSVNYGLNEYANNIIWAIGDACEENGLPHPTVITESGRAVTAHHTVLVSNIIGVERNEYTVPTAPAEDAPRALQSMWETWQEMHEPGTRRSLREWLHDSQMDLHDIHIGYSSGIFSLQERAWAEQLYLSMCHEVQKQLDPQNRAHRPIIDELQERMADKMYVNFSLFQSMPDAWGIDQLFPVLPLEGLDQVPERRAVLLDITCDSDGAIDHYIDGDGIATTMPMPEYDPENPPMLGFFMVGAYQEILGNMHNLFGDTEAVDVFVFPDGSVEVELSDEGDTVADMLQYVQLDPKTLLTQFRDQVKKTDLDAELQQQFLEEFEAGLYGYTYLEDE
Chain of UniProt P00903 (P00903 whole entry): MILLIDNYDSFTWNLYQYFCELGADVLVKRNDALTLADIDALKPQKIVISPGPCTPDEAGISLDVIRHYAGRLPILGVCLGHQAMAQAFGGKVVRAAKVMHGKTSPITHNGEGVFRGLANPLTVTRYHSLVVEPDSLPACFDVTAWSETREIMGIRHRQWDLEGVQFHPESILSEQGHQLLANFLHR
Chain of UniProt P39177 (P39177 whole entry): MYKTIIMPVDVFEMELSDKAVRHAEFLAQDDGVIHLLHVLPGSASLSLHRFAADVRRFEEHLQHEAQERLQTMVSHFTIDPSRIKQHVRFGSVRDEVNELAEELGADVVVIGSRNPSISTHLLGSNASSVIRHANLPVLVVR
Chain of UniProt P76196 (P76196 whole entry): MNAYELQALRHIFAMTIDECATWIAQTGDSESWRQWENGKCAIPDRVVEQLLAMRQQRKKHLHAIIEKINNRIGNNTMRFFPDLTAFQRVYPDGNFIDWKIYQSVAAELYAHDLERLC
Chain of UniProt P33643 (P33643 whole entry): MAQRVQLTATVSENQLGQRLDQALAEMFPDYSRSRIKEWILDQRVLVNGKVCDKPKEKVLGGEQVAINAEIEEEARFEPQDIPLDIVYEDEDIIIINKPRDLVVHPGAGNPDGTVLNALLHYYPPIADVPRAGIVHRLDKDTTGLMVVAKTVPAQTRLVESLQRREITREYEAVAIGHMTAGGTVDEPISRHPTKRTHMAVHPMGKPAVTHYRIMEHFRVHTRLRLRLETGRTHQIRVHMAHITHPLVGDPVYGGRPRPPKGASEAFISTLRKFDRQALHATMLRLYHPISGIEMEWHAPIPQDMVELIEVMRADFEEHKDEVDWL
Chain of UniProt P55135 (P55135 whole entry): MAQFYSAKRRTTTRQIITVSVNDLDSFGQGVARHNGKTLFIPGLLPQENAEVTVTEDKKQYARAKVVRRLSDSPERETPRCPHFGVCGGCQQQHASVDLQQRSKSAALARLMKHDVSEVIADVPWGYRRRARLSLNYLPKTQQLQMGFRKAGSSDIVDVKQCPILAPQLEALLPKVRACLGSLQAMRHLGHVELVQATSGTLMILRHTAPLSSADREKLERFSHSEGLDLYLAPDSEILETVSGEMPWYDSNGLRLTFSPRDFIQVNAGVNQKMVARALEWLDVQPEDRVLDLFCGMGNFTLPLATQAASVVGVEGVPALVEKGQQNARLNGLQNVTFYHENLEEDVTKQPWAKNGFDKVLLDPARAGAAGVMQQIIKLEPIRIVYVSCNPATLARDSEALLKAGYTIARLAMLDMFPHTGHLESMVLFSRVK
Chain of UniProt P21420 (P21420 whole entry): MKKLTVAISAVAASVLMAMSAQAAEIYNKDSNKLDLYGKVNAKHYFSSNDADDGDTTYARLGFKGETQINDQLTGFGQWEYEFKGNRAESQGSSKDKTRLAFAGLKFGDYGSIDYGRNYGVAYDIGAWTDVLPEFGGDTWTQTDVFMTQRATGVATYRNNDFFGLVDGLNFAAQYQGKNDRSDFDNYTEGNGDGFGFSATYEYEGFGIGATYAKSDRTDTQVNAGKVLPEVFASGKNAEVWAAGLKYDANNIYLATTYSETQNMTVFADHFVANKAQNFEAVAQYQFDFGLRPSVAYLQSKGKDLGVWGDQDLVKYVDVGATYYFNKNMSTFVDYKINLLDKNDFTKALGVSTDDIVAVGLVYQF
Chain of UniProt P0A9P6 (P0A9P6 whole entry): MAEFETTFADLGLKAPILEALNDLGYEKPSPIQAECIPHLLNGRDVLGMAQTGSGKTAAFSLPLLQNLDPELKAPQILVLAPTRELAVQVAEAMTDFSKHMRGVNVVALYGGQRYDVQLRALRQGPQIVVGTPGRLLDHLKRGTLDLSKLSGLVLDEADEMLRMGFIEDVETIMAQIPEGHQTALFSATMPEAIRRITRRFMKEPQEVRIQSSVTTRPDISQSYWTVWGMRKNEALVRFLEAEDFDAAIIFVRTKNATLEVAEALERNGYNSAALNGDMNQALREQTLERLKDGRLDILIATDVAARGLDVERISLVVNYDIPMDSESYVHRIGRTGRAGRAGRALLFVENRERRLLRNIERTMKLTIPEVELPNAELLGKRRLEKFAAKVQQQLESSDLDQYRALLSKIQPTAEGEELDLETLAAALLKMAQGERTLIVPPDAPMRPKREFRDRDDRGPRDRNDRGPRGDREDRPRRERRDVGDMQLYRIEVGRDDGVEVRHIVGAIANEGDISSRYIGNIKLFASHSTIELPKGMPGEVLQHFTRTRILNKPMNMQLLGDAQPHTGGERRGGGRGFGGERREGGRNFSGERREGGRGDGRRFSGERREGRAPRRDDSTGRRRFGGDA
Chain of UniProt P76556 (P76556 whole entry): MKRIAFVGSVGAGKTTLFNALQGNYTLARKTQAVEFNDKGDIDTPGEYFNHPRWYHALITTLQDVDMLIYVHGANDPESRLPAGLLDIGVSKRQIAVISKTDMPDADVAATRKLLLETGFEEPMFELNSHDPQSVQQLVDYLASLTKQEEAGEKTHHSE
Chain of UniProt P15031 (P15031 whole entry): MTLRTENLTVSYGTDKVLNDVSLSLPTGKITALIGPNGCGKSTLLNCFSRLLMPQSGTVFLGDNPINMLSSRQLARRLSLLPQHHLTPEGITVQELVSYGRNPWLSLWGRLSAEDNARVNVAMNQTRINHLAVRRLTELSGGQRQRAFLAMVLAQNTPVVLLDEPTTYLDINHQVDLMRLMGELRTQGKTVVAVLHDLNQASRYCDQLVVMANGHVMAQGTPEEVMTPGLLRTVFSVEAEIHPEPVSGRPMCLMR
Chain of UniProt P05055 (P05055 whole entry): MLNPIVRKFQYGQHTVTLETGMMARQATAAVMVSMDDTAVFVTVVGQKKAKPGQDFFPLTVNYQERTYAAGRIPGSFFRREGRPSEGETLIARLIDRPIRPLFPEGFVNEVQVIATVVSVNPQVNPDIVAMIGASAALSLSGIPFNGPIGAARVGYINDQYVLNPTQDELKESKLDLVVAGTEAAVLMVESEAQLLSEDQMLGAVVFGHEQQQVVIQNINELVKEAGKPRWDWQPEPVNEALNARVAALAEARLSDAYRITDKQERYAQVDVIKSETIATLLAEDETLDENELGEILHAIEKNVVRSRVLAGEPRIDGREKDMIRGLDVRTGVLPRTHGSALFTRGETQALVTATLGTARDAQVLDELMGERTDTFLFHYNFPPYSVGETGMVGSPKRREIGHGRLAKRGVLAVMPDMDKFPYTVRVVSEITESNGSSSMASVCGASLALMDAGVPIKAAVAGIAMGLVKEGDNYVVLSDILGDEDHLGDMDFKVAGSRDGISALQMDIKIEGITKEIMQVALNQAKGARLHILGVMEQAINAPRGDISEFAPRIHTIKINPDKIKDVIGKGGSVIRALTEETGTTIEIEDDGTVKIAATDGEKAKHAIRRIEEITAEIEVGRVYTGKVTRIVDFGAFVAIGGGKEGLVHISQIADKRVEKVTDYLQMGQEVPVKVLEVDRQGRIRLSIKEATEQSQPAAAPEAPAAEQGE
Chain of UniProt P16691 (P16691 whole entry): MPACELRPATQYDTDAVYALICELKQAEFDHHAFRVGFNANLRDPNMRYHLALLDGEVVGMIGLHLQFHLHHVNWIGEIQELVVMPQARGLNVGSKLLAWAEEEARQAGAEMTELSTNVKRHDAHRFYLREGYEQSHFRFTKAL
Chain of UniProt P07109 (P07109 whole entry): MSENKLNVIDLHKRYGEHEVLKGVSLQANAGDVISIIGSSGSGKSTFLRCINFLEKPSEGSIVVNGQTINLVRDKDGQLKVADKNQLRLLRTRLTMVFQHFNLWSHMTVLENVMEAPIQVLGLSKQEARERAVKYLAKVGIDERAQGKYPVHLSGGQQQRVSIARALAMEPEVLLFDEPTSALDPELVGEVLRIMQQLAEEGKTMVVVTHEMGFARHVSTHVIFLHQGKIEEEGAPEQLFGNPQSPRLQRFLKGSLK

Target | log2 fold change
UniProt P15005 (peptide sequence: LAYLLTGEK, peptide start residue: 214) | -1.01
UniProt P76542 (peptide sequence: VAEDWFATR, peptide start residue: 108) | -0.902
UniProt P0A9P6 (peptide sequence: RFMKEPQEVR, peptide start residue: 200) | -2.4
UniProt P76556 (peptide sequence: IAFVGSVGAGK, peptide start residue: 4) | -0.693
UniProt P21420 (peptide sequence: HYFSSNDADDGDTTYAR, peptide start residue: 44) | -0.336
UniProt P21170 (peptide sequence: TLLTQFR, peptide start residue: 619) | 0.611
UniProt P16691 (peptide sequence: VGFNANLRDPNMR, peptide start residue: 36) | -0.259
UniProt P37194 (peptide sequence: GNNQPDIQK, peptide start residue: 28) | 0.489
UniProt P0A6H5 (peptide sequence: VQAIEKNR, peptide start residue: 113) | 1.65
UniProt P76909 (peptide sequence: SGLEGAFHQDPATLSGGQR, peptide start residue: 121) | 0.631
UniProt P0A9J4 (peptide sequence: HTEIDYINGFLLRR, peptide start residue: 254) | 0.895
UniProt P24173 (peptide sequence: IKLPWGAPHEEER, peptide start residue: 213) | -0.445
UniProt P76196 (peptide sequence: VVEQLLAMR, peptide start residue: 47) | -0.864
UniProt P55135 (peptide sequence: RLSDSPER, peptide start residue: 69) | -0.744
UniProt P15031 (peptide sequence: TVFSVEAEIHPEPVSGRPMCLMR, peptide start residue: 233) | 1.33
UniProt P19323 (peptide sequence: ELENVIER, peptide start residue: 600) | -0.833

Target | log2 fold change
UniProt P22255 (peptide sequence: ESFLNPGFR, peptide start residue: 234) | 0.721
UniProt P07109 (peptide sequence: YGEHEVLK, peptide start residue: 15) | -1.13
UniProt P14377 (peptide sequence: LVALGHLAAGVAHEIR, peptide start residue: 242) | 1.01
UniProt P00903 (peptide sequence: GLANPLTVTR, peptide start residue: 117) | -0.376
UniProt P0AF96 (peptide sequence: AHVTAETPK, peptide start residue: 26) | -0.321
UniProt P77395 (peptide sequence: RQLYALLY, peptide start residue: 277) | 0.6
UniProt P33643 (peptide sequence: IKEWILDQR, peptide start residue: 36) | -0.691
UniProt P75785 (peptide sequence: SLGLTLNR, peptide start residue: 266) | -0.884
UniProt P30864 (peptide sequence: KIIASPDYISR, peptide start residue: 165) | 1.32
UniProt P10121 (peptide sequence: KRGFFSWLGFGQK, peptide start residue: 6) | 0.814
UniProt P39177 (peptide sequence: FEEHLQHEAQER, peptide start residue: 58) | -2.59
UniProt P56580 (peptide sequence: KIVYITAGTRPAIVDK, peptide start residue: 26) | 1.13
UniProt P30844 (peptide sequence: NLVENAHR, peptide start residue: 260) | -1.02
UniProt P76053 (peptide sequence: NVLIIHGK, peptide start residue: 116) | 0.613
UniProt P05055 (peptide sequence: GDISEFAPR, peptide start residue: 546) | -0.643
